The results in this text go back to PubChem BioAssay AID463173 (ICCB-Longwood Screening Facility, Harvard Medical School, 2010).

Out of some 52,000 compounds screened, about 4,300 (8.3%) were called active. No stated cut-off is given here; in the data, active means survival mostly below about 52% (no sharp cut-off); inactive means mostly above about 56%. The entries come from a sample that favours actives as a whole.

This assay deals with DeltatarO mutant. The assay is described as follows: S. aureus survival, RN4220 and DeltatarO strains – OD600, teichoic acid synthesis inhibitors, primary screen (AID 463173). The settings on record: S. aureus RN4220 wild type/DeltatarO growth, OD600, 18 h, stronger effect = lower value, screened at 18.75 µg/mL (by protocol).
Consider `CCOc1ccc(N2CC(NC(=O)Cc3cccs3)CC2=O)cc1` (stereo not given), for which the survival is 73% (inactive).
As to `COc1ccc(CCNC(=O)c2c[nH]n3c(=O)c(Cc4ccccc4Cl)c(C)nc23)cc1OC`, the survival was 32% (active).
Next, `CCc1ccc(CN(Cc2ccco2)C(=O)c2ccc(OC)cc2)cc1`: 52% (active).
In the case of `COc1cc(NC(=O)c2ccc3c(Cl)c4c(nc3c2)CCC4)cc(OC)c1OC`, the survival is 62% (inactive).
`Cc1ccc(NS(=O)(=O)c2cn(C)c(C)n2)c(Br)c1`: the survival is 69% (inactive).
Take `O=C(CC1N=C2c3ccccc3N=C(SCc3ccc(F)cc3)N2C1=O)NCCc1ccccc1` (stereo not given): the survival is 85% (inactive).
On to `Cc1cccc(NC(=O)CSc2nnc(-c3cccs3)o2)c1`, for which the survival is 50% (inactive).
Take `Cc1ccc(-c2cn3c(n2)sc2cc(C(=O)NC4CCCCCC4)ccc23)cc1`: the survival is 94% (inactive).
For `Cc1cccc(C(=O)Nc2ccc(N3CCC(N4CCCCC4)CC3)c(C(=O)O)c2)c1`, the survival is 100% (inactive).
Regarding `NC(=O)c1ccccc1NS(=O)(=O)c1ccccc1`, the survival is 97% (inactive).
Next, `Cc1cccc(NC(=O)CS(=O)(=O)c2cccc3nsnc23)c1`: 74% (inactive).
Consider `CC(C)n1c(SCc2ccccc2)nnc1C1CCCN(CC(N)=O)C1` (stereo not given), for which the survival is 96% (inactive).
Turning to `CCn1c(SCCOc2ccccc2F)nc2ccccc21`, the survival is 0% (active).
Turning to `Cc1nc(-c2ccc(S(=O)(=O)NCc3ccc(N(C)C)cc3)cc2)co1`, the survival was 83% (inactive).
Consider `CCOC(=O)Cc1c(C)nc2c(-c3ccc(OC)c(OC)c3)c(C)nn2c1C`, for which the survival was 82% (inactive).
With `COc1ccccc1CNc1nc2ccc(C)cc2n2nnnc12`, the survival is 17% (active).
With `CCOc1ccccc1NC(=O)COC(=O)CC(C)(C)CC1=NS(=O)(=O)c2ccccc2N1`, the survival is 79% (inactive).
For `COc1ccccc1N1CCN(c2ncc3c(n2)CCN(Cc2ccccc2F)C3)CC1`, the survival is 89% (inactive).
In the case of `COc1ccccc1CCNC(=O)c1ccc2c(c1)c(C)c(C)n2C`, the survival was 95% (inactive).
Consider `CCOC(=O)c1cnc2c(ccc3ccccc32)c1Nc1ccccc1OC`, for which the survival is 28% (active).
`COc1ccc(CCNC(=O)c2ccc3c(c2)nc2n3CCCCC2)cc1OC`: the survival was 75% (inactive).
Next, `Cc1ccc(Nc2ncc(C(=O)N3CCN(c4ccc(F)cc4)CC3)c3ccccc23)cc1Cl`: 76% (inactive); `COC(=O)c1ccc(NC(=O)Cc2coc3cc(C)ccc23)cc1`: 91% (inactive).
Turning to `CCC(=O)N1c2ccccc2CC1C(=O)NCc1cccc(OC)c1OC` (stereo not given), the survival was 84% (inactive).
The same measure for `CCCOc1ccc(CNC(=O)c2cc3oc4ccccc4c3n2C)cc1`: 73% (inactive).
Consider `COc1ccc(CCNC(=O)c2ccc3c(c2)CCN3S(=O)(=O)c2ccc(C)cc2)cc1OC`, for which the survival is 50% (inactive).
Turning to `O=C(Nc1ccc2nsnc2c1)C1CC1`, the survival is 89% (inactive).
As to `Fc1ccc(Cc2cn3cc(-c4ccc(F)cc4)nc3s2)cc1`, the survival is 61% (inactive).
Regarding `CCC1CN(C(=O)Nc2ccc(Br)cc2F)c2ccccc2S1` (stereo not given), the survival is 90% (inactive).
Consider `COc1cccc(C(c2sc3nc(-c4ccco4)nn3c2O)N2CCN(C)CC2)c1` (stereo not given), for which the survival is 88% (inactive).
Next, `CCc1ccc(NC(=O)CC2C(=O)N(c3cccc(C)c3)C(=O)N2Cc2ccco2)cc1` (stereo not given): 118% (inactive); `COc1ccc(-c2nc3ccccc3s2)cc1NC(=O)c1ccccc1F`: 151% (inactive).
With `O=C(Nc1cccc(-c2nc3ccccc3[nH]2)c1)c1ccccc1F`, the survival was 29% (active).
Turning to `CCOc1ccc(-n2c(=O)c3c(C)c(C(=O)N(C)C)sc3n(CC(=O)Nc3c(C)cc(C)cc3C)c2=O)cc1`, the survival was 72% (inactive).
Turning to `CN1CCN(C(CNC(=O)c2ccccc2)c2ccc3c(c2)OCO3)CC1` (stereo not given), the survival was 76% (inactive).
